“And” between values parts separate entries of the source, which are not always exact repeats. Equal entries are not always repeated. The source made the active and inactive calls. Rule for the calls: active = hit-call score of the fitted dose curve at least 0.9, where 1 is the maximum; inactive = score below 0.9.
experiment: CCTE_Harrill_HTTr_Viability_MCF7: CCTE's 6-hour Cell Viability Assessment for the High-Throughput Transcriptomics (HTTr) Platform, in MCF-7 cells cultured in DMEM + 10% fetal bovine serum, Harrill Lab (AID 2284010)
Excerpt: This is a cell-based assay that evaluates cell viability using high content imaging to evaluate membrane integrity using propidium iodide dye exclusion in a 384 well format.One of seven assay components measured from the CCTE_Harrill_HTTr_Viability assay. This was part of a full screening experiment. This is a cell-based assay that evaluates cell viability in MCF-7 cells cultured in DMEM + 10% fetal bovine serum. High content imaging is used to evaluate membrane integrity using propidium iodide dye exclusion. Measurements are taken at 6 hours after chemical dosing in 384-well format.The assay component endpoint CCTE_Harrill_HTTr_Viability_MCF7 was analyzed with bidirectional fitting relation to DMSO as the negative control and baseline of activity. Using a type of viability reporter, gain-of-signal activity can be used to evaluate membrane integrity using propidium iodide dye exclusion to understand changes in cytotoxicity. To generalize the intended target to other relatable targets, this assay endpoint is annotated to cell cycle, where the subfamily is cytotoxicity.
Chemicals were tested in MCF7 cells in an eight point dilution series with a six hour exposure duration.

Row | Compound | outcome | AC50
1 | CCCCCCCCCc1ccc(OCCO)cc1 | inactive | –
2 | CCC(Cc1c(I)cc(I)c(N)c1I)C(=O)O (stereo unspecified) | inactive | –
3 | C[C@]12CC[C@H]3C(=CCc4cc(O)ccc43)[C@@H]1CCC2=O | inactive | –
4 | CSc1ccc(O)cc1C | inactive | –
5 | CCCCCCCCCCCCC[N+](C)(C)Cc1ccccc1 | inactive | –
6 | CCN=c1cc2oc3cc(NCC)c(C)cc3c(-c3ccccc3C(=O)OCC)c-2cc1C | – | 214 nM (active) and 159 nM (active)
7 | CCOC(=O)C1CC(=O)C(=C(O)C2CC2)C(=O)C1 (stereo unspecified) | inactive | –
8 | Cc1ccc(O)c(-n2nc3ccccc3n2)c1 | inactive | –
9 | Cc1cccc(C)n1 | inactive | –
10 | Cc1cc(=O)[nH]c(C(C)C)n1 | inactive | –
11 | CC1CCCCC1 | inactive | –
12 | CN(N=O)C(=O)N[C@@H]1[C@@H](O)[C@H](O)[C@@H](CO)O[C@@H]1O | inactive | –
13 | CCCCCCCC/C=C\CCCCCCCC(=O)N(C)CC(=O)O | inactive | –
14 | CCc1ccc(C)nc1 | inactive | –
15 | Cc1cnccn1 | inactive | –
16 | CCCCCCCCn1sc(Cl)c(Cl)c1=O | inactive | –
17 | Brc1ccccn1 | inactive | –
18 | CC(C)(C)c1cc(CCC(=O)OCC(COC(=O)CCc2cc(C(C)(C)C)c(O)c(C(C)(C)C)c2)(COC(=O)CCc2cc(C(C)(C)C)c(O)c(C(C)(C)C)c2)COC(=O)CCc2cc(C(C)(C)C)c(O)c(C(C)(C)C)c2)cc(C(C)(C)C)c1O | inactive | –
19 | O=S(=O)(O)c1ccc(Cl)cc1 | inactive | –
20 | CN(C)C(C)(C)CO | inactive | –
21 | CCN=C1C=CC(=C(c2ccc(N(CC)CC)cc2)c2ccc(N(CC)CC)cc2)c2ccccc21 | inactive | –
22 | CSc1ccc(Cl)cc1 | inactive | –
23 | CCCCCCCCCCCCCCCCC | inactive | –
24 | CCCCC(CC)COC(=O)c1ccc(N(C)C)cc1 (stereo unspecified) | inactive | –
25 | CC(=O)CCC(C)C | inactive | –
26 | O=C(c1ccccc1)c1ccc(O)cc1O | inactive | –

— PubChem BioAssay (EPA / NIEHS)
